Test results as given in PubChem BioAssay (NCI).
The panel holds about 83,000 compounds, 20% with a hit somewhere; the sample as a whole holds those more often.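 Step 1: grow cells in 96-well plates. Step 2: add test compound at a single concentration. Step 3: incubate 48 h. Step 4: record percent growth.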 Unmarked numbers belong to inactive results. Active and inactive are the calls of the source. The calls were made as follows: active = growth percent below 10; inactive = the rest.

Legend:
Experiment in all cases: NCI-60 one-dose screen, 48 h (100 = growth as untreated, 0 = no growth, -100 = all killed)
Details in all cases: 10 µM unless noted
DU-145 prostate = system: DU-145 prostate
K-562 leukemia = system: K-562 leukemia
MALME-3M melanoma = system: MALME-3M melanoma
MDA-MB-231 breast = system: MDA-MB-231 breast
RXF 393 renal = system: RXF 393 renal
SF-268 CNS = system: SF-268 CNS
SF-295 CNS = system: SF-295 CNS
SF-539 CNS = system: SF-539 CNS
UACC-257 melanoma = system: UACC-257 melanoma
M14 melanoma = system: M14 melanoma
HCT-15 colon = system: HCT-15 colon
HT29 colon = system: HT29 colon
SNB-75 CNS = system: SNB-75 CNS
SNB-19 CNS = system: SNB-19 CNS
U251 CNS = system: U251 CNS
PC-3 prostate = system: PC-3 prostate
SK-MEL-5 melanoma = system: SK-MEL-5 melanoma
UACC-62 melanoma = system: UACC-62 melanoma
LOX IMVI melanoma = system: LOX IMVI melanoma
SK-MEL-28 melanoma = system: SK-MEL-28 melanoma

Row | Compound | growth (DU-145 prostate) [%] | growth (K-562 leukemia) | growth (MALME-3M melanoma) | growth (MDA-MB-231 breast) | growth (RXF 393 renal) | growth (SF-268 CNS) | growth (SF-295 CNS) | growth (SF-539 CNS) | growth (UACC-257 melanoma) | growth (M14 melanoma) | growth (HCT-15 colon) | growth (HT29 colon) | growth (SNB-75 CNS) | growth (SNB-19 CNS) [%] | growth (U251 CNS) | growth (PC-3 prostate) | growth (SK-MEL-5 melanoma) | growth (UACC-62 melanoma) | growth (LOX IMVI melanoma) | growth (SK-MEL-28 melanoma)
1 | CCOc1ccc(N=C(C)Nc2ccc(OCC)cc2)cc1 | 114 | 99.6% | 117% | 118% | 113% | 88.8% | 107% | 118% | 104% | 101% | 92.1% | 109% | 80.5% | 99.2 | 108% | 93.2% | 109% | 104% | 102% | 113%
2 | COc1cc2c(Oc3ccc4[nH]c(C)cc4c3F)ncnc2cc1OCCCN1CCCC1 | 96.8 | 71.2% | 101% | 104% | 74.7% | 72.2% | 97.7% | 45.2% | 98.8% | 92.8% | 99.4% | 83.9% | 50.9% | 88.2 | 63.2% | 103% | 104% | 103% | 85.8% | 95.8%
3 | c1cc(OCCN2CCCCC2)cc(-c2n[nH]c3ccc(-c4ncn[nH]4)cc23)c1 | 62.4 | 36.9% | 13.5% | 54.7% | 90.3% | 77.8% | 92.3% | 49.4% | 70.8% | 22.9% | 79.7% | 21% | 46.1% | 86.2 | 84% | 86.9% | 43.4% | 31.9% | 30.8% | 46.5%
4 | CCc1cc2c(cc1N1CCC(N3CCOCC3)CC1)C(C)(C)c1[nH]c3cc(C#N)ccc3c1C2=O | 10.1 | 2.08% (active) | -27.4% (active) | -7.59% (active) | -1.05% (active) | -2.19% (active) | -3.18% (active) | -71.8% (active) | -20% (active) | -26.1% (active) | 7.91% (active) | -58% (active) | -90.3% (active) | 20.2 | -19.5% (active) | 4.07% (active) | 10.2% | -16.4% (active) | -16.2% (active) | -27.2% (active)
5 | O=C(c1ccc(/C=C/c2n[nH]c3ccccc23)cc1)N1CCNCC1 | 39.6 | 12.4% | 10.4% | 27.1% | -15.4% (active) | 39.2% | 51.4% | -12% (active) | 35.9% | 27.8% | 40.3% | 13.5% | 0.841% (active) | 68.7 | 58.9% | 38.3% | 53.1% | 48.7% | 5.66% (active) | 46.2%
6 | Cc1cc(NCC(=O)Nc2ccc(-c3nc4ccccc4s3)cc2)no1 | 95.9 | 83% | 89.5% | 108% | 105% | 87.4% | 96.4% | 105% | 99.7% | 106% | 90.7% | 105% | 111% | 96.5 | 88.1% | 96.6% | 87.7% | 86.5% | -42.7% (active) | 110%
7 | C#Cc1cccc(Nc2ncnc3cc4c(cc23)OCCOCCOCCO4)c1 | 47.8 | 36.2% | 84.8% | 67.4% | 40.7% | 51.6% | 39.6% | 80.5% | 38.9% | 49.2% | 68.8% | 57% | 57.7% | 60.9 | 57% | 57.3% | 58.1% | 32.9% | 51% | 57.6%
8 | CC[C@@H]1C(=O)N(C)c2cnc(Nc3ccc(C(=O)NC4CCC(N5CCN(CC6CC6)CC5)CC4)cc3OC)nc2N1C(C)C (stereo not given in full) | 14.6 | -6.16% (active) | -80.6% (active) | 5.19% (active) | -30.4% (active) | 11.2% | -36.2% (active) | -85.7% (active) | -67.3% (active) | -57.7% (active) | 2.76% (active) | -25.9% (active) | -8.67% (active) | 25.9 | -16.3% (active) | 9.7% (active) | -96.5% (active) | -47.3% (active) | -72.1% (active) | -72.3% (active)
